Measured values: PubChem BioAssay
The source made the active and inactive calls.

Assays:
[1] = tested on: Plasmodium falciparum Sir2 (PF13_0152, Sir2A); test: Plasmodium falciparum Sir2A binding compounds – biochemical, small-molecule microarray, 635 nm fluorescence, primary screen (AID 1098); conditions: fluorescence 635 nm, higher = more signal;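 further: score merges spot fluorescence intensity with its signal-to-noise ratio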
[2] = probe aDKK1 binding to arrayed compounds – biochemical, biotinylated probe, 635/667 nm fluorescence, primary screen (AID 1099); conditions: small-molecule microarray, higher = more signal;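 further: score merges 667nm spot fluorescence with signal to noise across triplicate slides; reference of the scale not given here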
[3] = probe aCHRDL2 binding to arrayed compounds – biochemical, biotinylated probe, 635/667 nm fluorescence, primary screen (AID 1100); conditions: small-molecule microarray, higher = more signal
[4] = change in splice reporter luminescence, either direction, cell-based, HEK293, spliceosome inhibition project, primary screen (AID 1101); conditions: HEK293 splicing luciferase reporter, 24 h, higher = more signal, called active from +8 up or from −8 down;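 further: HEK293 cells carrying a splicing-competent luciferase reporter gene; test concentration not given here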
[5] = target: Fibroblast growth factor 10 (Homo sapiens) (UniProt O15520); test: compounds binding fibroblast growth factor 10 – biochemical, small-molecule microarray, 635 nm fluorescence, primary screen (AID 1102); conditions: FGF10 binding, fluorescence 635 nm, higher = more signal
[6] = tested on: glycogen synthase kinase-3 (GSK3A per assay name; protocol says GSK3B); test: compounds binding glycogen synthase kinase-3 – biochemical, small-molecule microarray, 635 nm fluorescence, GSK3A, primary screen (AID 1103); conditions: fluorescence 635 nm, higher = more signal; further: the record names both GSK3A and GSK3B
[7] = target: Epidermal growth factor receptor (Homo sapiens) (UniProt P00533); test: compounds binding epidermal growth factor receptor – biochemical, small-molecule microarray, 635 nm fluorescence, primary screen (AID 1104); conditions: EGFR binding, higher = more signal;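 further: score merges 667 nm emission intensity with spot signal to noise over triplicate slides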
[8] = target: Follistatin-related protein 3 (Homo sapiens) (UniProt O95633); test: compounds binding follistatin-related protein 3 – biochemical, small-molecule microarray, 635 nm fluorescence, primary screen (AID 1105); conditions: FSTL3 binding, higher = more signal;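 further: score merges emission near 667 nm and signal to noise per printed spot across three slides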
[9] = target: Dickkopf-related protein 1 (Homo sapiens) (UniProt O94907); test: small molecules binding DKK1 protein – biochemical, small-molecule microarray, 635 nm fluorescence scan, primary screen (AID 1106); conditions: higher = more signal;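 further: score merges emission near 667 nm with signal to noise over three replicate slides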
[10] = tested on: Inhibin beta A chain (activin A); test: small molecules binding activin A – biochemical, small-molecule microarray, 635 nm fluorescence scan, primary screen (AID 1107); conditions: INHBA, higher = more signal;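 further: mouse activin A protein probed at 4.33 µg/mL on printed slides; score merges bound-protein fluorescence near 667 nm with spot signal-to-noise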

Dickkopf-related protein 1 (Homo sapiens), sequence (O94907 whole entry, looked up): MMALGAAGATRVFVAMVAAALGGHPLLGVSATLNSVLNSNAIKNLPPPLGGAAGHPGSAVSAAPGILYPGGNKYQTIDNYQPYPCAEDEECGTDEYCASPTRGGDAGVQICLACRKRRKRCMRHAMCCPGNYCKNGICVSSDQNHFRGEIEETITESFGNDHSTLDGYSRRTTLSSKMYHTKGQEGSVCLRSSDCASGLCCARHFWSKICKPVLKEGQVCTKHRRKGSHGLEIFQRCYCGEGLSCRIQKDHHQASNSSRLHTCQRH
Follistatin-related protein 3 (Homo sapiens), sequence (O95633 whole entry, looked up): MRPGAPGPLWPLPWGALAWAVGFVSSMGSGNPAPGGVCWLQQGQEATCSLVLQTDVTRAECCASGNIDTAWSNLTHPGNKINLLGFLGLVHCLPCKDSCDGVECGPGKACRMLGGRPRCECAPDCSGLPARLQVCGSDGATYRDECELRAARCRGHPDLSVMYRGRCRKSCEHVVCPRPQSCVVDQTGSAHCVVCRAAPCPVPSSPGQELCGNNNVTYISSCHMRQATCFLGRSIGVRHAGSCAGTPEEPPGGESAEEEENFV
Fibroblast growth factor 10 (Homo sapiens), sequence (O15520 whole entry, looked up): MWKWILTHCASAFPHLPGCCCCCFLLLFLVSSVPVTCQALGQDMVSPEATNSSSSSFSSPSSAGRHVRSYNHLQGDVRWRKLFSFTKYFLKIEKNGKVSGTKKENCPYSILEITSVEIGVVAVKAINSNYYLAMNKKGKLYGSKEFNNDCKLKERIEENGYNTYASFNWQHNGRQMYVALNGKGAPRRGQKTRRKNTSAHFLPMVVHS
Epidermal growth factor receptor (Homo sapiens), sequence (P00533 whole entry, looked up): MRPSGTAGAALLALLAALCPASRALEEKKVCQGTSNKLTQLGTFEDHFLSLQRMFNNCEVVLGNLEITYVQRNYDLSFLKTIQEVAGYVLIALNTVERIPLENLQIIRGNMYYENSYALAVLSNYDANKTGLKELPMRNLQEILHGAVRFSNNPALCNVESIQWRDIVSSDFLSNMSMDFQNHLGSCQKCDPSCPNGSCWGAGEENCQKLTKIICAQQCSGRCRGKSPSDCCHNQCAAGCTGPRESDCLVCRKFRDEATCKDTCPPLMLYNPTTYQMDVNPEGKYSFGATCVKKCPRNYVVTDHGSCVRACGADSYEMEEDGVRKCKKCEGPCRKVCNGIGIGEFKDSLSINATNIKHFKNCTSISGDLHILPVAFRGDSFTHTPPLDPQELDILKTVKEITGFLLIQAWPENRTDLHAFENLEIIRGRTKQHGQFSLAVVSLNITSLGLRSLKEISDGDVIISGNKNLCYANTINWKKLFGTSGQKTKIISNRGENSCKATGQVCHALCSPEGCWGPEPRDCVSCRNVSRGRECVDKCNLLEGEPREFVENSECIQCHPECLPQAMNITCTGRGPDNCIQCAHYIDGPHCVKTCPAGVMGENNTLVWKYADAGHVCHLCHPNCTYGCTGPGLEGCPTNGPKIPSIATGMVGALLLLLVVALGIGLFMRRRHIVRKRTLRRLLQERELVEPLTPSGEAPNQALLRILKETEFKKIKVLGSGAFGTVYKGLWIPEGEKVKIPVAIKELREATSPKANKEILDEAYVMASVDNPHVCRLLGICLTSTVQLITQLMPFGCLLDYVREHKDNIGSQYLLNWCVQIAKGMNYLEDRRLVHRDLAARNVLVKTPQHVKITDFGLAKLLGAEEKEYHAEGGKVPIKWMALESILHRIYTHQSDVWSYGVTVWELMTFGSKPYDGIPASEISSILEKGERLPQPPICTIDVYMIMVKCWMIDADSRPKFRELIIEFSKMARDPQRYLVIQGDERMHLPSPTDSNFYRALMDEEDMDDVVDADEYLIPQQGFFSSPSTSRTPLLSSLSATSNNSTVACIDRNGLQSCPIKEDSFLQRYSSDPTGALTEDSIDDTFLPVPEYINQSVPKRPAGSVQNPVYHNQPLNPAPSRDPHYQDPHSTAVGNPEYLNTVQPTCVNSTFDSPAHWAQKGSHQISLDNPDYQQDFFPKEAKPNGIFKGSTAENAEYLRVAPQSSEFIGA

Compound | composite z-score [1] | composite z-score [2] | composite z-score [3] | z-score [4] | composite z-score [5] | composite z-score [6] | composite z-score [7] | composite z-score [8] | composite z-score [9] | composite z-score [10]
C#CCN=C(N)N | 0.271 | 0.0623 | -0.534 | 0.422 (inactive) | 0.528 | 0.605 | 0.527 | 0.918 | 0.861 | 0.548
O=C1O[C@@H](c2ccccc2)[C@@H](c2ccccc2)N2[C@@H](c3ccc(OCCO)cc3)[C@]3(C(=O)Nc4ccc(C#CCCO)cc43)[C@@H](C(=O)Nc3nc4ccccc4s3)[C@H]12 | 1.08 | 0.49 | 0.683 | -0.288 (inactive) | 0.975 | 1.29 | 0.367 | 1.08 | 0.0321 | 0.655
Cc1ccc(F)cc1S(=O)(=O)N[C@@H]1CCN(Cc2ccc3[nH]ccc3c2)C1 | 0.114 | -0.177 | -0.124 | 0.309 (inactive) | 0.482 | 0.139 | 0.651 | 1.08 | 0.574 | 0.689
C=CCC(OC(C)=O)[C@@H]1[C@@H](N(Cc2ccc(-c3ccccc3)cc2)C(=O)c2ccc(-c3ccccc3)cc2)c2cc(OCCCO)ccc2N1C(=O)c1ccc2ccccc2n1 (stereo not given in full) | 0.212 | 0.103 | 0.168 | -1.27 (inactive) | 0.46 | 0.213 | -0.486 | 0.204 | -0.328 | 1.38
CC(C)C[C@@H]1NC(=O)[C@@]23C(=O)N[C@@H](Cc4ccccc4)C2[C@H](C)[C@@]2(C)O[C@H]2C3/C=C/C/C=C\CNC(=O)[C@@H](CC(C)C)NC1=O (stereo not given in full) | 0.331 | -0.299 | -0.496 | -0.958 (inactive) | 0.37 | 0.193 | 0.367 | 1.1 | 0.511 | 0.904
CN(C)CCCCNC(=O)[C@H]1C[C@H]2C(=O)N[C@@H](Cc3ccccc3)C(=O)N2[C@H]1c1cccc(OCCO)c1 | 1.2 | -0.336 | 0.336 | -1.9 (inactive) | -0.407 | -1.51 | 0.0459 | 0.198 | 0.574 | -0.272
C=C(CC1([C@@H](NP(=O)(c2ccccc2)c2ccccc2)[C@H]2C[C@@H]2CCN(C(=O)OCC)S(=O)(=O)c2ccc(C)cc2)CC1)c1ccccc1 | 0.827 | 1.31 | 1.23 | -2.39 (inactive) | 0.429 | 0.288 | 0.0577 | 0.748 | -0.636 | 1.17
COCCOC(=O)N1C(=O)[C@@]2(c3ccccc31)[C@H](C(N)=O)[C@H]1C(=O)O[C@H](c3ccccc3)[C@H](c3ccccc3)N1[C@@H]2c1ccc(OCCO)cc1 | 0.537 | -0.122 | 0.093 | 0.172 (inactive) | 1.08 | 1.3 | 0.0401 | 1.1 | 0.253 | 0.319
COCC(=C=CC[C@@H](O)c1cccc(OCCO)c1)C[C@@H](O)COCc1ccccc1 | 0.264 | 0.613 | 0.67 | -0.51 (inactive) | 1.4 | 1.19 | -0.623 | 0.416 | -0.267 | 0.717
COc1ccc(NC(=O)O[C@H]2[C@H](OC(=O)Nc3ccc4c(c3)OCO4)[C@H](OC(=O)Nc3ccc4c(c3)OCO4)[C@@H](OC)O[C@@H]2CO)cc1 | 1.51 | 0.125 | 0.58 | -0.213 (inactive) | 0.81 | 1.23 | -0.385 | 0.59 | 0.409 | 0.753
COc1ccc(NN2C(C(O)c3cc(C(F)(F)F)cc(C(F)(F)F)c3)C=CC3C(=O)N(C4CCCCC4)C(=O)C32)cc1 (stereo not given) | 1.12 | 1.28 | 0.751 | -1.08 (inactive) | 0.37 | 0.977 | 0.0981 | 0.384 | -0.292 | 0.639
Cc1ccc(S(=O)(=O)N2[C@@H](c3ccccc3)C(C(=O)O)=CC[C@H]2c2ccc(C#N)cc2)cc1 | 1.16 | 0.543 | 0.864 | -0.0152 (inactive) | 0.888 | 0.379 | 0.0164 | 0.273 | -0.522 | 0.667
CCCC=C(CCC)[C@@H](NC(=O)c1ccccc1)c1ccc(C(=O)OC)cc1 | 0.578 | 0.374 | -0.0902 | -1.98 (inactive) | 1 | 0.294 | 0.891 | 0.806 | 0.162 | 0.613
COCCOC(=O)N1C(=O)[C@@]2(c3cc(C#CC4=CCCCC4)ccc31)[C@H](c1ccc(OCCO)cc1)N1[C@H](c3ccccc3)[C@H](c3ccccc3)OC(=O)[C@H]1[C@@H]2C(=O)N1CCCCCCC1 | 0.959 | 1.43 | 1.16 | -1.07 (inactive) | 1.02 | 1.33 | 0.513 | 1.46 | 1.01 | 1.7
CC(C)CNC(=O)[C@@H]1c2ccccc2C(=O)N(C2Cc3ccccc3C2)[C@H]1c1ccc(CO)cc1 | 1.41 | -0.0818 | 0.435 | -0.179 (inactive) | -0.127 | -0.0545 | -0.267 | -0.192 | -0.777 | 0.245
COc1ccc([Si](C)(C)[C@H]2[C@H](CC(=O)N3Cc4ccccc4C[C@H]3CO)O[C@@]3(C(=O)N(Cc4cccc(N5C(=O)c6cccc7cccc5c67)c4)c4ccccc43)[C@@H]2C)cc1 | 1.63 | -0.37 | -0.151 | -1.87 (inactive) | 1.31 | 0.627 | 0.774 | 1.28 | 0.948 | 1.2
O=C1N(Cc2ccccc2)c2ccccc2[C@H]2OC(c3ccc(OCCCO)cc3)=N[C@@]12Cc1ccccc1 | 1.53 | 0.655 | 0.794 | -0.385 (inactive) | 1.16 | 1.29 | 0.279 | 0.582 | 0.194 | 0.925
COc1ccc([Si](C)(C)[C@@H]2[C@@H](CCO)O[C@]3(C(=O)N(Cc4ccccc4)c4ccc(N5C(=O)c6ccccc6Oc6ccccc65)cc43)[C@H]2C)cc1 | 0.0104 | -0.171 | 0.462 | -1.28 (inactive) | -0.673 | -1.02 | -1.04 | -0.398 | -0.328 | -0.0458
C=CCC(OC(C)=O)[C@@H]1[C@@H](N(Cc2ccc(-c3ccccc3)cc2)C(=O)c2ccc(C)cc2)c2cc(OCCCO)ccc2N1C(=O)c1ccc2ccccc2c1 (stereo not given in full) | -0.376 | -0.165 | -0.093 | -1.36 (inactive) | 0.265 | -0.549 | -0.0575 | 0.168 | -0.134 | 0.944
C[C@]1(C(=O)NCC(F)(F)F)c2ccccc2C(=O)N(Cc2ccc(OC(F)(F)F)cc2)[C@H]1c1ccc(CO)cc1 | 1.34 | -0.0378 | 0.0314 | -0.24 (inactive) | 0.155 | -0.507 | 0.179 | -0.345 | 0.0106 | 0.19
C=C(CCCC)/C(=C/C[C@H](OC(C)=O)c1cccc(OCCO)c1)c1cc(C(=O)OC)ccc1OC | 0.286 | -0.197 | -0.096 | -0.325 (inactive) | 0.148 | -0.157 | -0.842 | -0.574 | -0.344 | 0.518
C=CC(CO)NC(=O)OCC1c2ccccc2-c2ccccc21 (stereo not given) | 0.193 | -0.291 | -0.475 | 0.406 (inactive) | 0.324 | 0.365 | 0.674 | 0.608 | 0.554 | 0.26
COCCOC(=O)N1C(=O)[C@@]2(c3cc(C#CC4(O)CCCCCC4)ccc31)[C@H](C(=O)NC[C@H](O)c1ccccc1)[C@H]1C(=O)O[C@H](c3ccccc3)[C@H](c3ccccc3)N1[C@@H]2c1ccc(O)cc1 | 1.36 | 0.203 | 0.316 | 0.209 (inactive) | 0.779 | 1.29 | -0.0406 | 0.334 | -0.0026 | 0.386
NCCCC[C@@H]1NC(=O)[C@H]2C[C@@H](C(=O)NCc3ccc(F)cc3)[C@@H](c3cccc(OCCO)c3)N2C1=O | 1.43 | 0.0142 | -0.142 | -0.436 (inactive) | 1.32 | 1.34 | 0.803 | 1.47 | 1.6 | 0.799
CO[C@H]1O[C@H](CO)[C@@H](OC(=O)Nc2ccccc2)[C@@H]2OC(=O)[C@H](Cc3ccccc3)C/C=C/C[C@@H](Cc3ccccc3)C(=O)O[C@@H]12 | 1.46 | 0.273 | 0.651 | -0.724 (inactive) | 1.04 | 0.56 | 0.0366 | 0.877 | 0.048 | 1.14
O=C(NCC(F)(F)F)[C@@H]1c2ccccc2C(=O)N(CC23CC4CC(CC(C4)C2)C3)[C@H]1c1ccc(CO)cc1 | 0.586 | -0.0677 | -0.217 | -1.32 (inactive) | 0.75 | 0.804 | 0.169 | 0.858 | 0.26 | 0.47
COC(=O)[C@@]1(Cc2ccccc2CN=[N+]=[N-])COC(c2ccc(OCCCO)cc2)=N1 | 1.97 | 0.269 | 1.23 | 0.861 (inactive) | -1.76 | -1.02 | -1.76 | -1.68 | -3.61 | -1.48
COc1ccc(CCNC(=O)[C@@]2(Sc3ccc(C)cc3)CC(=O)N(Cc3cc(C(F)(F)F)cc(C(F)(F)F)c3)[C@@H]2c2ccc(CO)cc2)cc1 | 0.629 | 0.18 | 1.14 | 0.257 (inactive) | -1.59 | -0.655 | -1.81 | -0.927 | -1.88 | -0.497
CC(=O)NCCCC[C@@H]1NC(=O)[C@H]2C[C@@H](C(=O)NCCCCCC[N+](C)(C)C)[C@@H](c3ccc(O)cc3)N2C1=O | 1.71 | -0.186 | -0.414 | -0.652 (inactive) | 0.348 | 0.612 | 0.173 | 0.946 | 1.23 | 0.965
